Inconclusive results are not listed. Entries that show only a call come without a potency. Activity calls are given as the source filed them. Unless noted, the call rests on the fitted dose curve; in most records, active means well fitted curve in the direction sought with a large enough effect in the repeat runs; inconclusive means weak or mixed curves; inactive means no such curve, though single readings can be large; an effect the other way counts as inactive or inconclusive.
How the values were obtained:
[1] = qHTS assay to identify small molecule antagonists of the glucocorticoid receptor (GR) signaling pathway - cell viability counter screen (AID 720693); further: nearly all actives have a fitted effect of over 55% in size
[2] = qHTS assay for identifying genotoxic compounds that show differential cytotoxicity against isogenic chicken DT40 cell lines with known DNA damage response pathways - wild type cell line (AID 743012); further: nearly all actives have a fitted effect of over 60% in size
Summary of the method: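 Parental DNA repair-proficient DT40 cells, 300 per well, were pre-incubated ~0.5 h at 37 C/5% CO2, pin-dosed with compounds in DMSO, then incubated 40 h. Viability was read as CellTiter-Glo luminescence after 30 min at room temperature.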

[3] = qHTS assay for identifying genotoxic compounds that show differential cytotoxicity against isogenic chicken DT40 cell lines with known DNA damage response pathways - Rev3 mutant cell line (AID 743014); further: nearly all actives have a fitted effect of over 55% in size; further: potency means the concentration at half of the fitted maximal effect
[4] = qHTS assay for identifying genotoxic compounds that show differential cytotoxicity against isogenic chicken DT40 cell lines with known DNA damage response pathways - Rad54/Ku70 mutant cell line (AID 743015); further: nearly all actives have a fitted effect of over 60% in size
[5] = qHTS assay to identify small molecule antagonists of the androgen receptor (AR) signaling pathway - cell viability counter screen (AID 743033; further: nearly all actives have a fitted effect of over 45% in size)
[6] = target: Androgen receptor (Homo sapiens) (UniProt P10275); test: qHTS assay to identify small molecule antagonists of the androgen receptor (AR) signaling pathway (AID 743035; active means well fitted inhibition curve with a large enough effect in the signal ratio in the repeat runs, not every such curve was filed as active; the % refers to the signal ratio)
Androgen receptor (Homo sapiens), sequence (P10275 whole entry, looked up): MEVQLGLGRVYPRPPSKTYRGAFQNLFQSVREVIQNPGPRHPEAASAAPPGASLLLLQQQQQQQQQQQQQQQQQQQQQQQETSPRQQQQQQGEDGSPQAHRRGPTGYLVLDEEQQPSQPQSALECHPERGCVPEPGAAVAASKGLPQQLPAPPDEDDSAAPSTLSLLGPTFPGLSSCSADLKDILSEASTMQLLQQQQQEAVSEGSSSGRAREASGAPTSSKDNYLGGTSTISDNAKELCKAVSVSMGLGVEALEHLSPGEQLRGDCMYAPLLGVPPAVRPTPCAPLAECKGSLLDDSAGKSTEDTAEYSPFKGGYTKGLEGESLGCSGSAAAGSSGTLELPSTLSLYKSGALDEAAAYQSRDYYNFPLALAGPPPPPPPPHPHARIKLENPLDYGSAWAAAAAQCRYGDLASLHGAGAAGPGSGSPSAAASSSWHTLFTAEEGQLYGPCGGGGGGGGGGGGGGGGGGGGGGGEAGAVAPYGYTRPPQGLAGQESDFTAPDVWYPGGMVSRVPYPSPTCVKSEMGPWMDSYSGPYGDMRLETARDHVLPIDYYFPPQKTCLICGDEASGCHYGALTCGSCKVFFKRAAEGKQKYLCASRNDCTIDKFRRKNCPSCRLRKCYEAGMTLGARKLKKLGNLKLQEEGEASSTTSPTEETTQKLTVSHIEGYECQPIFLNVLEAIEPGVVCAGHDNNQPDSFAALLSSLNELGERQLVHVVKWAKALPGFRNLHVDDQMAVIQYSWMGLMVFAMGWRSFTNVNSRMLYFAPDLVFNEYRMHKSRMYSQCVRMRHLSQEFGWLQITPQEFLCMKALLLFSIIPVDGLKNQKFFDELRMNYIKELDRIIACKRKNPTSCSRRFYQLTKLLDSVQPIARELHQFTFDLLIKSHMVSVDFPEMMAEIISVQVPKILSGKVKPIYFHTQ
Summary of the method: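 HEK293 cells stably carrying a UAS-driven beta-lactamase reporter (AR-UAS-bla GripTite) were plated for 4 h at 37C, then given compound and the agonist R1881 and incubated 16 h. Reporter activity was read by LiveBLAzer B/G FRET fluorescence after 2 h at room temperature.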

[7] = target: Androgen receptor (Homo sapiens) (UniProt P10275); test: qHTS assay to identify small molecule agonists of the androgen receptor (AR) signaling pathway (AID 743036; active means well fitted activation curve with a large enough effect in the signal ratio in the repeat runs, with a control signal flat, not every such curve was filed as active; the % refers to the signal ratio)
Summary of the method: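 Reporter line: GeneBLAzer AR-UAS-bla-GripTite (HEK293). Steps: plate cells, 4 h rest, add compounds, 16 h at 37C, add LiveBLAzer B/G substrate, 2 h at RT, read fluorescence.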

[8] = target: Androgen receptor (Homo sapiens) (UniProt P10275); test: qHTS assay to identify small molecule agonists of the androgen receptor (AR) signaling pathway using the MDA cell line (AID 743040; further: nearly all actives have a fitted effect of over 20% in size)
Summary of the method: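 MDA-kb2 breast carcinoma cells stably carrying an MMTV-driven luciferase reporter (AR- and GR-responsive) were seeded and held 5 h at 37C, 0% CO2, then exposed to compounds in DMSO for 16 h. Luminescence was read 30 min after ONE-Glo addition.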

[9] = qHTS assay to identify small molecule antagonists of the androgen receptor (AR) signaling pathway using the MDA cell line - cell viability counter screen (AID 743041; further: nearly all actives have a fitted effect of over 45% in size)
Summary of the method: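 MDA-kb2 AR-luc human breast carcinoma cells (MMTV-luciferase, AR/GR responsive) were treated with compounds plus R1881 agonist for 16 h at 37 °C. Viability was read as CellTiter-Fluor fluorescence in the same wells as the reporter assay.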

[10] = target: Androgen receptor (Homo sapiens) (UniProt P10275); test: qHTS assay to identify small molecule antagonists of the androgen receptor (AR) signaling pathway using the MDA cell line (AID 743042; further: nearly all actives have a fitted effect of over 55% in size)
Summary of the method: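 MDA-kb2 cells (human breast carcinoma, stably carrying an MMTV-luciferase reporter responsive to AR and GR) were plated at 3,000 cells/well and preincubated 5 hr at 37C, then given compound plus R1881 agonist for 16 h. ONE-Glo luminescence was read.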

[11] = qHTS assay to identify small molecule antagonists of the thyroid receptor (TR) signaling pathway - cell viability counter screen (AID 743064); further: nearly all actives have a fitted effect of over 50% in size
Summary of the method: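 Plate GH3.TRE-Luc cells; incubate 4 h at 37 °C; add compound, then T3 to 1 nM final; incubate 23.5 h; add CellTiter-Fluor; incubate 30 min at 37 °C, 5% CO2; read fluorescence.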

[12] = qHTS assay to identify small molecule antagonists of the thyroid receptor (TR) signaling pathway (AID 743065); further: series mostly up to about 70 µM; nearly all actives have a fitted effect of over 55% in size
Summary of the method: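 GH3.TRE-Luc rat pituitary cells carrying two TR response elements driving luciferase were plated for 4 h, given compound plus 1 nM T3 (final), and incubated 23.5 h at 37 C. ONE-Glo luminescence measured reporter inhibition; CellTiter-Fluor fluorescence tracked cytotoxicity.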

[13] = system: thyroid hormone receptor (rat, GH3 cells); test: qHTS assay to identify small molecule agonists of the thyroid receptor (TR) signaling pathway (AID 743066; calls by dose curve; further: potency means the concentration at half of the fitted maximal effect)
[14] = target: Estrogen receptor (Homo sapiens) (UniProt P03372); test: qHTS assay to identify small molecule antagonists of the estrogen receptor alpha (ER-alpha) signaling pathway (AID 743069; active means well fitted curve in the direction sought with a large enough effect in the signal ratio in the repeat runs, not every such curve was filed as active; the % refers to the signal ratio)
Estrogen receptor (Homo sapiens), sequence (P03372 whole entry, looked up): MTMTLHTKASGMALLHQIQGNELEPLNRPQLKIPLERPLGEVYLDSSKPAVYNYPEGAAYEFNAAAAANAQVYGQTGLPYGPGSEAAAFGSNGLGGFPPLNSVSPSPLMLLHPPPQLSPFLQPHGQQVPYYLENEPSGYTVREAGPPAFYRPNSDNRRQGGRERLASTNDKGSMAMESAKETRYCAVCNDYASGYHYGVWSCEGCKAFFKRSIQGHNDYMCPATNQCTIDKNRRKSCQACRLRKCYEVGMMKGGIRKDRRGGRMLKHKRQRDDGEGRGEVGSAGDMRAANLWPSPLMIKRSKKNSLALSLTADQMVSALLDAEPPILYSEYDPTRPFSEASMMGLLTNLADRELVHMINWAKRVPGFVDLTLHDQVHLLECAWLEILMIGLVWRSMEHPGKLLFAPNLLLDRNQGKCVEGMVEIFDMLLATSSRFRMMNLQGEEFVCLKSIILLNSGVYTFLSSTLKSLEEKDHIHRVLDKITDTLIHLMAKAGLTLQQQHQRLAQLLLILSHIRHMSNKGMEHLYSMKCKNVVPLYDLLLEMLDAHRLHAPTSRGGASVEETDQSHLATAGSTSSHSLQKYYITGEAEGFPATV
Summary of the method: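 HEK293 cells stably carrying an ER-alpha-UAS-bla beta-lactamase reporter were pre-cultured overnight in 2% charcoal-stripped FBS medium. Test compounds in DMSO were added together with 17beta-estradiol for 18 hr at 37C. Read-out was fluorescence after 2 hr with LiveBLAzer B/G FRET substrate at room temperature.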

[15] = qHTS assay to identify small molecule antagonists of the estrogen receptor alpha (ER-alpha) signaling pathway - cell viability counter screen (AID 743074; calls by dose curve; further: nearly all actives have a fitted effect of over 45% in size)
[16] = target: Estrogen receptor (Homo sapiens) (UniProt P03372); test: qHTS assay to identify small molecule agonists of the estrogen receptor alpha (ER-alpha) signaling pathway (AID 743075; calls by dose curve)
[17] = target: Estrogen receptor (Homo sapiens) (UniProt P03372); test: qHTS assay to identify small molecule agonists of the estrogen receptor alpha (ER-alpha) signaling pathway using the BG1 cell line (AID 743079); further: nearly all actives have a fitted effect of over 20% in size
[18] = qHTS assay to identify small molecule antagonists of the estrogen receptor alpha (ER-alpha) signaling pathway using the BG1 cell line (AID 743080; calls by dose curve;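 further: BG1 cells stimulated with 17beta-estradiol alongside compound; series mostly up to about 70 µM; nearly all actives have a fitted effect of over 25% in size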)
Summary of the method: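 Readout is ONE-Glo luminescence, taken 30 min at room temperature after reagent addition, preceded by a CellTiter-Fluor viability read; BG1-Luc-4E2 cells had received compound and 17beta-estradiol for 21.5 h at 37 C.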

[19] = qHTS assay to identify small molecule antagonists of the estrogen receptor alpha (ER-alpha) signaling pathway using the BG1 cell line - cell viability counter screen (AID 743081);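 further: compound given together with 17beta-estradiol as the ER stimulus; series mostly up to about 70 µM; nearly all actives have a fitted effect of over 45% in size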
Aromatase (Homo sapiens) = Aromatase (Homo sapiens) (UniProt P11511); test: qHTS assay to identify aromatase inhibitors (AID 743083)
Aromatase (Homo sapiens), sequence (P11511 whole entry, looked up): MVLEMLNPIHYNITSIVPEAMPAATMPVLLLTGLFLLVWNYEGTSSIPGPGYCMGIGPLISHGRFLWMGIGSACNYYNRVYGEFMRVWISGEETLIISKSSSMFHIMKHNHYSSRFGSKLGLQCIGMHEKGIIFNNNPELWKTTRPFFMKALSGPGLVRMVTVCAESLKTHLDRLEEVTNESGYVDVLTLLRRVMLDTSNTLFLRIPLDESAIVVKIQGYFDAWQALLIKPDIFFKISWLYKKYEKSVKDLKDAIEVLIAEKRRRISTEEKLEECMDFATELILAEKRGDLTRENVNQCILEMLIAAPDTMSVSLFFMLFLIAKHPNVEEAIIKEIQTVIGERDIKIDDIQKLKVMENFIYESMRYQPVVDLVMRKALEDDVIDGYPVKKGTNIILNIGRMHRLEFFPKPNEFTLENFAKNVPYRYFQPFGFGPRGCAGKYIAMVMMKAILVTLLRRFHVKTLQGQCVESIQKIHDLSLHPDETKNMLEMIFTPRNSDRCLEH

SMILES | Potency [1] | Potency [2] | Potency [3] | Potency [4] | outcome [5] | Potency [6] | outcome [7] | outcome [8] | outcome [9] | outcome [10] | Potency [11] | Potency [12] | Potency [13] | Potency [14] | Potency [15] | Potency [16] | Potency [17] | outcome [18] | outcome [19] | outcome (Aromatase (Homo sapiens))
C=CCOCC(O)CCl (stereo unspecified) | inactive | inactive | inactive | inactive | inactive | inactive | inactive | inactive | inactive | inactive | inactive | inactive | inactive | inactive | inactive | inactive | inactive | inactive | inactive | inactive
NCCc1ccn[nH]1 | inactive | inactive | inactive | inactive | inactive | inactive | inactive | inactive | – | inactive | – | – | – | inactive | inactive | inactive | inactive | inactive | inactive | inactive
CC(C)CCCC(C)CC=O (stereo unspecified) | inactive | inactive | inactive | inactive | inactive | – | – | – | inactive | – | inactive | inactive | inactive | inactive | inactive | inactive | inactive | inactive | inactive | inactive
CCCO | inactive | inactive | inactive | inactive | inactive | – | – | – | inactive | – | inactive | inactive | inactive | inactive | inactive | inactive | inactive | inactive | inactive | inactive
CN=C(NC#N)NCCSCc1csc(N=C(N)N)n1 | inactive | inactive | inactive | inactive | inactive | – | – | – | inactive | – | inactive | inactive | inactive | inactive | inactive | inactive | inactive | inactive | inactive | inactive
CCC(O)C(C)(C)C (stereo unspecified) | inactive | inactive | inactive | inactive | inactive | – | – | – | inactive | – | inactive | inactive | inactive | inactive | inactive | inactive | – | inactive | inactive | inactive
N#CCCOCCOCCC#N | inactive | inactive | 61.1 µM (active) | inactive | inactive | – | – | – | inactive | – | inactive | inactive | inactive | inactive | inactive | inactive | inactive | inactive | inactive | inactive
CCCCCCCCCCC | inactive | inactive | inactive | inactive | inactive | inactive | inactive | inactive | inactive | inactive | inactive | – | 54.5 µM (active) | inactive | inactive | inactive | inactive | inactive | inactive | inactive
CC(CC(=O)O)CC(C)(C)C (stereo unspecified) | inactive | inactive | inactive | inactive | inactive | – | – | – | inactive | – | inactive | inactive | inactive | inactive | inactive | inactive | inactive | inactive | inactive | inactive
Cc1c(C(C)C)c(=O)n(-c2ccccc2)n1C | inactive | inactive | inactive | inactive | inactive | – | – | – | inactive | – | inactive | inactive | inactive | inactive | inactive | inactive | inactive | inactive | inactive | inactive
CCCCC(=O)N(C)C | inactive | inactive | inactive | inactive | inactive | – | – | – | inactive | – | inactive | inactive | inactive | inactive | inactive | inactive | inactive | inactive | inactive | inactive
O=c1[nH]c(=O)c2[nH]c(=O)[nH]c2[nH]1 | inactive | inactive | inactive | inactive | inactive | – | – | – | inactive | – | inactive | inactive | inactive | inactive | inactive | inactive | inactive | inactive | inactive | inactive
CCCCC[Si](OCC)(OCC)OCC | inactive | inactive | inactive | inactive | inactive | – | inactive | inactive | – | inactive | inactive | – | – | – | inactive | – | – | – | inactive | inactive
COCC(=O)Nc1c(I)c(C(=O)NCC(O)CO)c(I)c(C(=O)N(C)CC(O)CO)c1I (stereo unspecified) | inactive | inactive | inactive | inactive | inactive | inactive | inactive | inactive | inactive | inactive | inactive | – | inactive | inactive | inactive | inactive | inactive | inactive | inactive | inactive
O=[Si]=O | inactive | inactive | inactive | inactive | inactive | – | – | – | inactive | – | inactive | inactive | inactive | inactive | inactive | inactive | inactive | inactive | inactive | inactive
COC(OC)C(C)c1ccccc1 (stereo unspecified) | inactive | inactive | inactive | inactive | inactive | inactive | inactive | inactive | inactive | inactive | inactive | inactive | inactive | inactive | inactive | inactive | inactive | inactive | inactive | inactive
COC(=O)CCC(=O)O | inactive | inactive | inactive | inactive | inactive | – | – | – | inactive | – | inactive | inactive | inactive | inactive | inactive | inactive | inactive | inactive | inactive | inactive
